This is one part of a sample in which the strongest signals are shown more often than they occur.

The values that follow come from the supplement of paper PMC8728848.

Assay in all cases: glycan array binding signal (z-score within array); higher = stronger binding
Settings in all cases: glycan notation: IUPAC condensed, linker removed

Assay [1] has as its target GlcNAc(a1-4)Gal(b1-4)GlcNAc(b1-3)Gal(b1-4)[Fuc(a1-3)]GlcNAc(b1-3)Gal(b1-4)[Fuc(a1-3)]GlcNAc. Summed up: (§1)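 The Consortium for Functional Glycomics database supplied 3228 glycan arrays, of which those lacking an available protein sequence were dropped. The binding signal, a within-array Z-score, was averaged across arrays of the same protein sequence and across linkers. Negative scores can be read as non-binding.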

The target of assay [2] is GlcNAc(b1-2)[GlcNAc(b1-4)]Man(a1-3)[GlcNAc(b1-4)][GlcNAc(b1-2)[GlcNAc(b1-6)]Man(a1-6)]Man(b1-4)GlcNAc(b1-4)[Fuc(a1-6)]GlcNAc. Summed up:
as §1

Assay [3] addresses GlcNAc(b1-3)Fuc. Summed up: as §1
For assay [4], the target named is GlcNAc(b1-3)Gal(b1-4)GlcNAc(b1-2)[GlcNAc(b1-3)Gal(b1-4)GlcNAc(b1-6)]Man(a1-6)[GlcNAc(b1-3)Gal(b1-4)GlcNAc(b1-2)Man(a1-3)]Man(b1-4)GlcNAc(b1-4)GlcNAc. Summed up: as §1
The target of assay [5] is GlcNAc(b1-3)Gal(b1-4)GlcNAc(b1-3)[GlcNAc(b1-3)Gal(b1-4)GlcNAc(b1-3)]GalNAc. Summed up:
as §1

Assay [6] concerns the target Man(a1-2)Man(a1-3)Man. In outline:
as §1

Assay [7] deals with Neu5Ac(a2-3)Gal. Summed up:
as §1

The target in assay [8] is Neu5Ac(a2-3)Gal(b1-3)GalNAc(b1-4)[Neu5Ac(a2-3)]Gal(b1-4)Glc. Summed up: as §1
For assay [9], the target named is Neu5Ac(a2-3)Gal(b1-3)GalNAc(b1-4)[Neu5Ac(a2-8)Neu5Ac(a2-3)]Gal(b1-4)Glc. Summed up:
as §1

Assay [10] has as its target Neu5Ac(a2-3)Gal(b1-3)[Neu5Ac(a2-6)]GlcNAc(b1-3)[Fuc(a1-3)[Gal(b1-4)]GlcNAc(b1-6)]Gal(b1-4)Glc. In outline:
as §1

Assay [11] has as its target Neu5Ac(a2-3)Gal(b1-3)]Neu5Ac(a2-3)Gal(b1-4)]GlcNAc. In outline: as §1
Assay [12] has as its target Neu5Ac(a2-3)Gal(b1-4)GlcNAc(b1-2)Man(a1-3)[GlcNAc(b1-4)][Neu5Ac(a2-3)Gal(b1-4)GlcNAc(b1-2)Man(a1-6)]Man(b1-4)GlcNAc(b1-4)GlcNAc. Summed up: as §1
Assay [13] concerns the target Neu5Ac(a2-3)Gal(b1-4)GlcNAc(b1-3)[Neu5Ac(a2-3)Gal(b1-4)GlcNAc(b1-6)]GalNAc. In outline: as §1
Assay [14] addresses Neu5Ac(a2-3)Gal(b1-4)[Fuc(a1-3)]GlcNAc(b1-3)Gal(b1-4)GlcNAc. Summed up:
as §1

Assay [15] deals with Neu5Ac(a2-3)Gal(b1-4)[Fuc(a1-3)]GlcNAc(b1-6)[Neu5Ac(a2-3)Gal(b1-3)]GalNAc. Summed up: as §1
Assay [16] concerns the target Neu5Ac(a2-6)Gal(b1-4)Glc. In outline: as §1
The target of assay [17] is Neu5Ac(a2-6)Gal(b1-4)GlcNAc(b1-2)Man. In outline:
as §1

For assay [18], the target named is Neu5Ac(a2-6)Gal(b1-4)GlcNAc(b1-2)Man(a1-6)[GlcNAc(b1-2)Man(a1-3)]Man(b1-4)GlcNAc(b1-4)GlcNAc. Summed up: as §1
Assay [19] deals with Neu5Ac(a2-6)Gal(b1-4)GlcNAc(b1-3)Gal(b1-4)GlcNAc. Summed up: as §1
Assay [20] concerns the target Neu5Ac(a2-6)Gal(b1-4)GlcNAc(b1-3)Gal(b1-4)GlcNAc(b1-3)[Neu5Ac(a2-6)Gal(b1-4)GlcNAc(b1-3)Gal(b1-4)GlcNAc(b1-6)]GalNAc. In outline: as §1
The target in assay [21] is Neu5Ac(a2-6)Gal(b1-4)GlcNAc(b1-3)[Neu5Ac(a2-6)Gal(b1-4)GlcNAc(b1-6)]GalNAc. Summed up:
as §1

The target in assay [22] is Neu5Ac(a2-6)Gal(b1-4)GlcNAc(b1-6)[Gal(b1-3)GlcNAc(b1-3)]Gal(b1-4)Glc. Summed up: as §1
The target in assay [23] is Neu5Ac(a2-6)Gal(b1-4)GlcNAc(b1-6)[Gal(b1-3)]GalNAc. Summed up:
as §1

Assay [24] concerns the target Neu5Ac(a2-8)Neu5Ac(a2-8)Neu5Ac(a2-3)[Gal(b1-3)GalNAc(b1-4)]Gal(b1-4)Glc. In outline:
as §1

B1: PX14343E-bfa-545-24-545 (Bacteroides fragilis) (protein)
chain: LDRYPQEELSDGSFWKTPDDANKVVSDLYGYLSTWDQDNDINSDNATMGIKWAAGNVSKGIYDPADQGWSGDYANVRQCNLILSKIDEIPDYPEADKTKALGQVYFFRAYIYFNLIRSFGDVPYIDKPLDLKDMEGITRMPRAEVYEKIMADFDKAIAALPTEWGASDYGRVTKGAAMAMKARAALYYGNWDTAATEAKNVMDLGLYELYDKDNTGKYAELFWEKADGCDEFILVTQFNYPDKTHYLMGWECFPTKGWGGMNPTQSLVDAFEDSEGAPISKSKIYDPTDPFKNRDPRLEVDILHDGEEMYGVTIKVAPLASSGSTGINQHNDATETGYYGQKWLDPSLDPLSDGWNMGKDWVHIRYAEVLLTYAEAKNELQGLDPEAFDAVNQVRRRVGMPELQNTDPSKPTYCATQDDLRQRIRNEWRVEFCLEGGKRMWDIRRWGIAKDVLNAPFEGLKYKIVDNPNDPDKKVDGGKMCILYQGDPIILSGSRYSDNNYLFPVPQSEIDLNPALTQNPGY
Turning to B1, the “glycan array binding signal (z-score)” value in assay [1] is 8.96; in [2], -0.534; in assay [3], -0.635; in assay [4] it was 0.412; in [5], -0.23; in assay [6] it was -0.688. Also, the “glycan array binding signal (z-score)” value is -0.082 in assay [7]; -0.236 in assay [8]; -0.153 in assay [9]; 0.395 in assay [10]; -1.08 in assay [11]; 0.058 in [12]. Further, the “glycan array binding signal (z-score)” value in assay [13] was -0.912; in assay [14], -0.873; in assay [15] it was 0.423; in assay [16] it was -0.096; in assay [17] it was -0.34; in assay [18], 0.074. Besides, the “glycan array binding signal (z-score)” value in assay [19] is -0.139; in assay [20], 2.92; in [21] it was 2.89; in assay [22], -0.484; in assay [23], -0.085; in assay [24], -0.399.
